# Test results taken from PubChem BioAssay AID652126 (The Scripps Research Institute Molecular Screening Center, 2013).
# Hit rate of the full screen: of about 370,000 compounds, about 3,700 (1%) were called active.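 The calls were made as follows: active = activation above the mean over all tested compounds plus 3 SD (cut at about 0.9% in these data); inactive = the rest.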 Shown is part of a subset that was picked to be rich in actives.
# Test system: Nuclear hormone receptor DAF-12 (Strongyloides stercoralis)
# Experiment: S. stercoralis DAF-12 nuclear receptor activators, primary screen, cell-based, luminescence, HEK293, GRIP1 co-expression, lit1-tk-luc (AID 652126);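 also: 0% = DMSO-only wells and 100% = 3 µM delta7-dafachronic acid wells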
# Conditions: HEK293 ssDAF-12/GRIP1 lit1-tk-luc reporter, at 6.8 µM, hits give high values, % of 3 µM dafachronic acid response
row,Compound,activation
1,CCn1c(SCC(=O)Nc2nccs2)nnc1-c1ccco1,-1.06% (inactive)
2,COC(=O)C1CN(CCc2ccccc2)CCS(=O)(=O)N1Cc1cccc(Cl)c1 (stereo unspecified),-0.43% (inactive)
3,COc1ccc(-c2cc(C(=O)NC(Cc3c[nH]c4ccccc34)C(=O)O)c(C)o2)cc1OC (stereo unspecified),0.94% (active)
4,CN(Cc1ccccc1)C(=O)COC(=O)/C=C/c1ccc2c(c1)OCO2,-0.82% (inactive)
5,COc1ccc(C2CC(=O)n3c(nc4ccccc43)S2)cc1OC (stereo unspecified),-1.19% (inactive)
6,O=[N+]([O-])c1ccc2oc(-c3cccc(O)c3)nc2c1,3.74% (active)
7,CCOC(=O)c1csc(NC(=O)C2CCCN(S(=O)(=O)c3ccc(Cl)s3)C2)n1 (stereo unspecified),-2.1% (inactive)
8,O=C(CSc1nc2sc3c(c2c(=O)n1-c1ccccc1)CCCC3)NN=Cc1ccc(OCc2ccccc2)cc1,-0.96% (inactive)
9,Cc1cc(N=Nc2ccc3ccccc3c2)ccc1O,1.92% (active)
10,Cc1cc(S(=O)(=O)N2CCOCC2)ccc1OCC(=O)Nc1cccc(C(F)(F)F)c1,-1.62% (inactive)
11,CC(C)(C)c1ccc(CSc2nnc(-c3cccs3)o2)cc1,-0.67% (inactive)
12,CN(CCc1ccccc1)c1ccc([N+](=O)[O-])cn1,-0.22% (inactive)
13,O=S(=O)(c1ccccc1)N1CCC(c2nc3ccccc3o2)CC1,-1.57% (inactive)
14,CCC(=O)Nc1ccc2c(c1)C(=O)N(C)[C@H]1CC[C@H](CC(=O)NCCOC)O[C@@H]1CO2,-1.05% (inactive)
15,Cc1cccc(-n2nc3c(c2NC(=O)c2cc4ccccc4o2)CS(=O)(=O)C3)c1,-0.31% (inactive)
16,Cc1ccc(-n2cc3ccc([N+](=O)[O-])cc3n2)cc1,1.77% (active)
17,O=C1CC(c2ccc3c(c2)OCO3)N=C2N(CC3CC3)C/C(=C/c3ccccc3)N12 (stereo unspecified),-1.93% (inactive)
18,CN(Cc1c(F)cccc1Cl)C(=O)CNC(=O)c1ccc2c(c1)OCO2,-0.2% (inactive)
19,C[C@H]1[C@H](NC(=O)c2cccc(N(C)C)c2)CC[C@@]23CCCN2C(=O)CCC[C@@H]13,-1.05% (inactive)
20,Cc1cccc(/C(N)=N/OC(=O)c2ccccc2Cl)c1,1.96% (active)
21,COc1ccc(CN2C/C(=C/c3ccccc3)N3C(=O)C[C@@H](c4ccccc4)N=C23)c(OC)c1,-1.31% (inactive)
22,CCC(NC(=O)c1cc(COc2ccc(F)c(F)c2)on1)c1ccncc1 (stereo unspecified),-0.62% (inactive)
23,Fc1ccccc1-c1cc2cc3c(cc2cn1)OCO3,0.96% (active)

row,Compound,activation
1,CN(C)S(=O)(=O)c1cccc(C(=O)N/N=C\c2ccco2)c1,-0.66% (inactive)
2,Cc1ccccc1CSc1nnc(Cn2c(=O)sc3ccccc32)n1C,-1.22% (inactive)
3,CC(C)CNc1cccc2c1S(=O)(=O)N(Cc1cn(Cc3ccc(Cl)cc3)nn1)Cc1ccccc1O2,-1.25% (inactive)
4,Cc1ccc(-c2nnc(SCC(=O)N/N=C/c3cccs3)n2-c2ccc(C)cc2)cc1,-0.75% (inactive)
5,NS(=O)(=O)c1ccc2nc(NC(=O)CS(=O)(=O)c3ccc(F)cc3)sc2c1,1.3% (active)
6,COc1cccc(/C=C/C(=O)Nc2ccc3c(c2)OCCO3)c1,-0.84% (inactive)
7,O=C(Cn1cnc([N+](=O)[O-])n1)NCCc1ccccc1,-1.02% (inactive)
8,COC(=O)CCc1sc(Nc2ccc(Br)cc2)nc1-c1ccc(OC)cc1,-1.64% (inactive)
9,COc1ccccc1CNS(=O)(=O)c1cc(C(=O)NCc2ccccn2)c(Cl)cc1Cl,-1.13% (inactive)
10,O=S1(=O)CC(N2CCN(CCO)CC2)CN1Cc1cn(Cc2ccc(Cl)cc2)nn1 (stereo unspecified),-0.54% (inactive)
11,Cc1c(NC(=O)C(=O)N/N=C/c2cccs2)c(=O)n(-c2ccccc2)n1C,-1.41% (inactive)
12,COc1cccc(C(=O)NNS(=O)(=O)c2ccc(F)cc2)c1,-1.09% (inactive)
13,O=C(CSc1nnc(COc2ccccc2)n1Cc1ccco1)c1ccc2ccccc2c1,-1.35% (inactive)
14,O=C(Cn1c(-c2ccc(Cl)cc2)noc1=O)N1CCN(c2ccccc2F)CC1,-0.84% (inactive)
15,CCN(CCCNC(=O)C1CCN(S(=O)(=O)c2cnc[nH]2)CC1)c1ccccc1,-1.52% (inactive)
16,CCCC[C@H]1C2CC(OC(=O)NCc3ccccc3)C(C2)[C@H]2CCCCN21 (stereo partly specified),-1.06% (inactive)
17,O=S(=O)(c1ccc(Br)cc1)c1nc(-c2ccccc2)oc1N1CCOCC1,-0.79% (inactive)
18,CN(C)c1ccc(NC(=O)NC2CCCCN(Cc3ccc(Cl)cc3)C2=O)cc1 (stereo unspecified),-1.57% (inactive)
19,CN1C(=O)c2cc(NS(C)(=O)=O)ccc2OC[C@@H]2O[C@@H](CC(=O)NCc3ccc(-c4ccccc4)cc3)CC[C@H]21,-1.43% (inactive)
20,COc1ccccc1C(=O)COC(=O)CSCC(=O)Nc1cc(C)on1,1.36% (active)
21,Cc1ccc(N/C=C/C(=O)c2ccccc2)cc1C,3% (active)
22,COC(=O)C[C@H]1CC[C@H]2[C@H](COc3ccc(NC(=O)C4CC4)cc3C(=O)N2C)O1,-1.49% (inactive)
23,CCCn1cc(SCC(N)=O)c2ccccc21,-0.92% (inactive)

row,Compound,activation
1,CC1CCN(C(=O)COC(=O)c2cc(=O)[nH]c3ccccc23)CC1,-0.23% (inactive)
2,COC(=O)C1CN(CC(C)C)CCS(=O)(=O)N1Cc1ccc(F)cc1 (stereo unspecified),-1.13% (inactive)
3,O=C(c1cnn(-c2ccc(Cl)cc2)c1)c1ccccc1O,1.24% (active)
4,O=C(Nc1nc2ccc(Cl)cc2s1)c1cc(-c2ccc(Cl)cc2)nc2ccccc12,0.48% (inactive)
5,COC(=O)Cc1cc(=O)oc2c(C)c(O)ccc12,-1% (inactive)
6,CCOC(=O)c1cc2n(c1N)-c1ccccc1C2=O,1.03% (active)
7,CN(C)[C@H]1CCN(c2cccc3c2S(=O)(=O)N2CC[C@H](C2)O3)C1,-0.74% (inactive)
8,c1ccc(-c2c[nH]c(-c3ccccc3)c2)cc1,0.36% (inactive)
9,Cc1nn(-c2ccc([N+](=O)[O-])cc2)c(N)c1-c1ccccc1,0.95% (active)
10,Cc1sc2nc(SCC(=O)c3ccc(O)c(O)c3)n(Cc3ccco3)c(=O)c2c1C,-1.42% (inactive)
11,Cn1c(=O)c(C(=O)Nc2ncccn2)c(O)c2ccccc21,2.21% (active)
12,CC1=NN(/C(=N\c2nnc(C)s2)Nc2ccccc2)[C@H](c2ccc(C)cc2)S1,-1.96% (inactive)
13,COCCNS(=O)(=O)c1cc(Br)ccc1OC,-1.56% (inactive)
14,N#Cc1c(NC(=O)C2CCCO2)sc2c1CCCCC2 (stereo unspecified),2.81% (active)
15,Cc1ccc(S(=O)(=O)/N=C2\C=C(NS(=O)(=O)c3ccc(C)cc3)C(=O)c3ccccc32)cc1,-0.8% (inactive)
16,CC(=O)C1(C(=O)Nc2nccs2)CC(c2ccccc2C(F)(F)F)=NO1 (stereo unspecified),-1.38% (inactive)
17,COc1ccc(C2Nc3ccccc3C(=O)N2Cc2cccs2)cc1COc1c(C)cccc1C (stereo unspecified),-0.82% (inactive)
18,CCSC1=C(C#N)C(=O)n2c1cc1c2CCCC1,-0.32% (inactive)
19,OCCC1CN(Cc2cccn2-c2nccs2)CCN1CCc1ccccc1 (stereo unspecified),1.5% (active)
20,Cn1c(=O)c(Sc2ccc(Cl)cc2)c(O)c2ccccc21,0.04% (inactive)
21,CCN(CC)C(=O)CC[C@@H]1CC[C@]2(CCCN(S(=O)(=O)C3CCCCC3)C2)O1,-1.11% (inactive)
22,CCCOc1ccc(NC(=O)CC2C(=O)N(C)C(=S)N2Cc2ccc3c(c2)OCO3)cc1 (stereo unspecified),-1.45% (inactive)
23,Cc1cccc(C(=O)N2CCc3c([nH]c4ccccc34)C2CC(C)C)n1 (stereo unspecified),1.53% (active)

row,Compound,activation
1,O=C(NCCCNC(=O)c1ccccc1Cl)c1cnccn1,-0.77% (inactive)
2,Cc1ccc(C(=O)C2CCN(CC(=O)NCCC(C)C)CC2)cc1,-1.67% (inactive)
3,COc1ccc([C@H]2CC(=O)C=C(c3ccc(C)cc3)C2)cc1,-0.86% (inactive)
4,COc1ccc(C(CNC(=O)c2cc3c(s2)CCCC3)N2CCOCC2)cc1 (stereo unspecified),-1.09% (inactive)
5,COC(=O)c1cc(S(=O)(=O)N2CCN(c3ccccc3C)CC2)cn1C,-1.46% (inactive)
6,CCOC(=O)c1nc(-c2ccc3c(c2)OCO3)[nH]c1C,-1.3% (inactive)
7,Cc1ccc(-n2c(SCC(=O)Nc3ccc(S(=O)(=O)Nc4nccs4)cc3)nnc2-c2ccncc2)cc1,-1.76% (inactive)
8,CCC1CCc2c(sc(NC(C)=O)c2C#N)C1 (stereo unspecified),-1.82% (inactive)
9,COc1cc(/C=N/Nc2nc3ccccc3s2)ccc1O,2.25% (active)
10,O=C(CN1CCSCC1)N/N=C/c1ccc(Cl)cc1,1.53% (active)
11,Cc1ccc(NC(=S)NNC(=O)CSc2nnc(SCc3ccccc3Cl)s2)cc1,-1.2% (inactive)
12,COc1ccc(C(=O)Nc2ccc(-n3nncc3C(C)(C)C)cc2)cc1,-1.68% (inactive)
13,CCOC(=O)[C@]12CCCC3=C1N(CCC3)C(=O)[C@@H](CC(=O)N1CCSCC1)C2,0.21% (inactive)
14,O=C(NCC1COc2ccccc2O1)c1ccc(NC(=O)c2cc(F)ccc2F)cc1 (stereo unspecified),-0.55% (inactive)
15,Cc1cccc(S(=O)(=O)N2CN(CC3CCCO3)c3nc4ccccc4nc32)c1 (stereo unspecified),-0.43% (inactive)
16,COC(=O)c1cccc(Cn2ccc3ccc(-c4ccc5ccn(C(=O)C6CCCCC6)c5c4)cc32)c1,-1.1% (inactive)
17,CCCCCNC(=O)C(c1ccc(OC)cc1)n1c(=O)c(-c2ccccc2)nc2ccccc21 (stereo unspecified),-0.6% (inactive)
18,CCCN(c1ccc(C)cc1)c1nc(=O)c2cccnc2s1,1.12% (active)
19,CC(=O)c1cc(-c2ccc3ccccc3c2)c(=O)n2c1CCC2,-1.47% (inactive)
20,Cc1ccc(S(=O)(=O)N2[C@@H](c3ccccc3F)C(C(=O)O)=CC[C@H]2c2ccc(Cl)cc2)cc1,-1.05% (inactive)
21,NS(=O)(=O)c1ccccc1NC(=O)c1c(O)c2ccccc2[nH]c1=O,1.94% (active)
22,C/C=C/C(=O)OCc1csc(CC(=O)Nc2ccccc2C)n1,-0.39% (inactive)
